Inconclusive results are not listed. Where a call stands in place of a potency, no number is given. Activity calls are given as the source filed them. Calls follow the shape of the dose curve; as a rule, active = well fitted cell-killing curve with a large enough effect in the repeat runs; inconclusive = weak or mixed curves, or effect the other way; inactive = flat fitted curve, though single readings scatter.

The assay can be described thus: qHTS RealTime-Glo MT Cell Viability Assay in HEK293 cells - 0 hour (AID 1224880). Also: top concentration of the series differs between compounds; nearly all actives have a fitted effect of over 45% in size. The settings on record: RealTime-Glo luminescence; series mostly up to 76.8 µM. In outline:
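Measured as luminescence from the same continuously cultured HEK293 wells at successive time points (0, 8, 16, 24, 32, 40 h) after compound addition. Reagent present from seeding; dosing at 5 h; incubation 37 C.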
`CC(C)(C)C(=O)OCOC(=O)[C@@H]1N2C(=O)[C@@H](NC(=O)[C@H](N)c3ccccc3)[C@H]2SC1(C)C`: the Potency result was “inactive”. On to `O=[N+]([O-])c1ccccc1Nc1ccccc1`, for which the Potency entry is “inactive”.

In the case of `CC(C)(C)c1ccc(C(=O)O)cc1`, the Potency entry is “inactive”. Take `CCCCCCCC(=O)[O-].CCCCCCCC(=O)[O-].[Zn+2]`: the Potency entry is “inactive”. Regarding `CCCCCCCCCCC=O`, the Potency result was “inactive”. As for `C[C@H](CCC(=O)O)[C@H]1CC[C@H]2[C@@H]3CC[C@@H]4C[C@H](O)CC[C@]4(C)[C@H]3CC[C@]12C`, the Potency result is “inactive”. As for `O=C(O)c1ccc(Cl)c(Cl)c1`, the Potency entry is “inactive”. As for `NC(=NCCCCCCN=C(N)/N=C(\N)Nc1ccc(Cl)cc1)/N=C(\N)Nc1ccc(Cl)cc1`, the Potency entry was “inactive”. On to `COc1cccc(N)c1`, for which the Potency entry is “inactive”. With `O=C1C=CC(=O)N1`, the Potency result is “inactive”. To `CCCCCCCC/C=C\CCCCCCCCOCCO` belongs “inactive”; to `Cc1cc(O)c(C(C)(C)C)cc1Sc1cc(C(C)(C)C)c(O)cc1C`, “inactive”. For `NNC(=O)c1cccc(C(=O)NN)c1`, the Potency entry is “inactive”. With `C=CC(=O)OCC(CO)(COCC(COC(=O)C=C)(COC(=O)C=C)COC(=O)C=C)COC(=O)C=C` the entry was “inactive”. Consider `CC[C@H]1O[C@]2(CC[C@@H]1C)C[C@@H]1C[C@@H](C/C=C(\C)C[C@@H](C)/C=C/C=C3\CO[C@@H]4[C@H](O)C(C)=C[C@@H](C(=O)O1)[C@]34O)O2`, for which the Potency result is “inactive”.

Consider `CN(C)[C@@H]1C(=O)C(C(N)=O)=C(O)[C@@]2(O)C(=O)C3=C(O)c4c(O)ccc(Cl)c4[C@@H](O)[C@H]3C[C@@H]12`, for which the Potency entry was “inactive”.

For `COc1ccc(C(=O)/C(Br)=C\C(=O)O)cc1`, the Potency result was “inactive”.

`Oc1c(Cl)cc(Cl)c2cccnc12`: the Potency result was “inactive”. To `O=C1CCCCCN1SSN1CCCCCC1=O` belongs “inactive”; to `O=C(c1ccc(O)cc1O)c1ccc(O)cc1O`, “inactive”. Turning to `Nc1ccc2cc(S(=O)(=O)O)cc(O)c2c1N=Nc1ccccc1C(F)(F)F`, the Potency entry was “inactive”. For the molecule `CN(C)[C@@H]1C(=O)C(C(N)=O)=C(O)[C@@]2(O)C(=O)C3=C(O)c4c(O)cccc4C[C@H]3C[C@@H]12`, the Potency result was “inactive”. For the molecule `C1CCCC1`, the Potency result is “inactive”. On to `CCCC(c1cc(C(C)(C)C)c(O)cc1C)c1cc(C(C)(C)C)c(O)cc1C`, for which the Potency entry is “inactive”. With `Clc1ccccc1C(c1ccccc1)(c1ccccc1)n1ccnc1`, the Potency result was “inactive”.

The values above are taken from PubChem BioAssay (Tox21).
